# Data from PubChem BioAssay (EPA / NIEHS).
# Inconclusive results are not listed. Activity calls are given as the source filed them. The calls were made as follows, unless noted: active = hit-call score of the fitted dose curve at least 0.9, where 1 is the maximum; inconclusive = response in the unintended direction; inactive = score below 0.9.
# Columns and labels:
# [1] = target: human Thyroid hormone Receptor beta (TRb), THRB (gene 7068) (UniProt P10828); assay: ATG_hTRb_XSP2: Attagene TRANS-FACTORIAL Multi-Species (XSP2) HepG2 Assay for human Thyroid hormone Receptor beta (TRb) (AID 2283840);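 also: actives raise reporter mRNA so potency reflects agonist-like gain of signal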
# Outline: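 HepG2 transiently transfected with a multi-species panel including a human TRb–Gal4 chimera driving Gal4-UAS reporters; medium contained 3 nM 6-alpha-fluorotestosterone and 1.5 nM norgestrel. 24 h dosing; RT-PCR/capillary electrophoresis readout; positive-direction fit vs DMSO.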
# [2] = test system: Sodium/Iodide Symporter (NIS), SLC5A5 (gene 6528); assay: CPHEA_Stoker_NIS_Inhibition_RAIU: CPHEA's Radioactive Iodide Uptake (RAIU) Assay for Sodium/Iodide Symporter (NIS) Inhibition, Stoker and Laws Labs (AID 2283841)
# Outline: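 Iodide uptake read as CPM of intracellular 125I (final 329 pM) after 2 h room-temperature exposure in HEPES-buffered HBSS, pH 7.4. Human NIS-expressing HEK293T cells; six concentrations 0.001–100 uM, 0.5% DMSO, normalised to DMSO wells.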
# [3] = CPHEA_Stoker_NIS_Cytotoxicity: Cytotoxicity Assessment for CPHEA's Radioactive Iodide Uptake (RAIU) Assay for Sodium/Iodide Symporter (NIS) Inhibition, Stoker and Laws Labs (AID 2283897);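 as to AC50: active means loss of ATP signal versus DMSO meaning cytotoxicity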
# Outline: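 CellTiter-Glo ATP luminescence gauged viability in HEK293T cells expressing human NIS after 2 h chemical exposure. Concentrations ran 0.001–100 uM in 0.5% DMSO; DMSO served as baseline for the loss-of-signal fit.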
# [4] = CEETOX_H295R_11DCORT_noMTC: CeeTox H295R High-throughput Steroidogenesis Assay for 11-Deoxycortisol (11DCORT), maximum tolerated concentration (MTC) filtered results only (AID 2283911; active = hit-call score of the fitted dose curve at least 0.9, where 1 is the maximum; inactive = score below 0.9); details: actives raise or lower the signal
# Outline: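 H295R cells were prestimulated 48 h with 10 uM forskolin, then exposed 48 h to chemical (0.1% DMSO final). 11-Deoxycortisol in the medium was measured by MTBE extraction and HPLC-MS/MS, with bidirectional fitting versus DMSO and no MTC filtering of concentrations.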
# [5] = CEETOX_H295R_OHPREG_noMTC: CeeTox H295R High-throughput Steroidogenesis Assay for OH-Pregnenolone (OHPREG), maximum tolerated concentration (MTC) filtered results only (AID 2283912; active = hit-call score of the fitted dose curve at least 0.9, where 1 is the maximum; inactive = score below 0.9); details: actives raise or lower the signal
# Outline: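 Medium 17alpha-hydroxypregnenolone quantified by reverse-phase HPLC-MS/MS after 48 h chemical exposure of forskolin-prestimulated (10 uM, 48 h) H295R, 0.1% DMSO final. Fitting bidirectional relative to DMSO; no maximum-tolerated-concentration filtering applied.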
# [6] = CEETOX_H295R_OHPROG_noMTC: CeeTox H295R High-throughput Steroidogenesis Assay for OH-Progesterone (OHPROG), maximum tolerated concentration (MTC) filtered results only (AID 2283914; active = hit-call score of the fitted dose curve at least 0.9, where 1 is the maximum; inactive = score below 0.9); details: actives raise or lower the signal
# Outline: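 After 48 h forskolin (10 uM) prestimulation, H295R adrenal cells received test chemical in 0.1% DMSO for 48 h. Medium 17alpha-hydroxyprogesterone was MTBE-extracted and measured by HPLC-MS/MS; gain or loss relative to DMSO, no MTT-based MTC filtering.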
# [7] = CEETOX_H295R_CORTISOL_noMTC: CeeTox H295R High-throughput Steroidogenesis Assay for Cortisol, maximum tolerated concentration (MTC) filtered results only (AID 2283916; active = hit-call score of the fitted dose curve at least 0.9, where 1 is the maximum; inactive = score below 0.9); details: actives raise or lower the signal
# Outline: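 Cortisol secretion measured by LC-MS/MS after 48 h chemical treatment (final 0.1% DMSO) of forskolin-primed (10 uM, 48 h) H295R cells; gain or loss fitted relative to DMSO, without maximum-tolerated-concentration filtering.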
# [8] = CEETOX_H295R_CORTIC_noMTC: CeeTox H295R High-throughput Steroidogenesis Assay for Corticosterone (CORTIC), maximum tolerated concentration (MTC) filtered results only (AID 2283917; active = hit-call score of the fitted dose curve at least 0.9, where 1 is the maximum; inactive = score below 0.9); details: actives raise or lower the signal
# Procedure: CEETOX_H295R is a cell-based, multiplexed-readout assay that uses H295R, a human adrenal gland cell line, with measurements taken at 48 hours after chemical dosing in a 96-well plate.CEETOX_H295R_CORTIC_noMTC is one of 12 assay component(s) measured or calculated from the CEETOX_H295R assay (11 hormones and 1 viability assay). It is designed to make measurements of hormone induction, a form of inducible reporter, as detected with absorbance signals by HPLC-MS-MS technology. The concentrations for these components have not been pre-filtered for the maximum tolerated concentration (MTC) based on the MTT assay (_noMTC).Data from the assay component CEETOX_H295R_CORTIC_noMTC was analyzed into 1 assay endpoint. This assay endpoint, CEETOX_H295R_CORTIC_noMTC, was analyzed with bidirectional fitting relative to DMSO as the negative control and baseline of activity. […]
# Cell culture and media preparation procedures were conducted in accordance with OECD Test No. 456 guidelines, with minor modifications. […] For steroid quantification, media samples were shipped to OpAns, LLC (Durham, NC) on dry ice, and samples were thawed to room temperature prior to liquid-liquid extraction. […] Steroid hormones were separated by HPLC, eluted using a reverse phase C18 gradient with electrospray positive ionization, followed by quantification by tandem mass spectrometry (MS/MS). […]
# [9] = CEETOX_H295R_DOC_noMTC: CeeTox H295R High-throughput Steroidogenesis Assay for DOC, maximum tolerated concentration (MTC) filtered results only (AID 2283918; active = hit-call score of the fitted dose curve at least 0.9, where 1 is the maximum; inactive = score below 0.9); details: actives raise or lower the signal
# Outline: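 11-Deoxycorticosterone secreted by human adrenal H295R cells quantified by HPLC-MS/MS after 48 h chemical exposure (0.1% DMSO), following 48 h 10 uM forskolin prestimulation. Concentrations not filtered by MTT-derived MTC; bidirectional fitting.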
# [10] = CEETOX_H295R_ESTRADIOL_noMTC: CeeTox H295R High-throughput Steroidogenesis Assay for Estradiol, maximum tolerated concentration (MTC) filtered results only (AID 2283919; active = hit-call score of the fitted dose curve at least 0.9, where 1 is the maximum; inactive = score below 0.9); details: actives raise or lower the signal
# Outline: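 Readout: dansyl-derivatized estradiol quantified by LC-MS/MS in medium from H295R cells dosed 48 h (0.1% DMSO) following 48 h forskolin (10 uM) prestimulation. Gain or loss of signal fitted against DMSO; no MTC filtering applied.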
# Chain of human Thyroid hormone Receptor beta (TRb), THRB (gene 7068) (P10828 whole entry, looked up, the tested form may be a part): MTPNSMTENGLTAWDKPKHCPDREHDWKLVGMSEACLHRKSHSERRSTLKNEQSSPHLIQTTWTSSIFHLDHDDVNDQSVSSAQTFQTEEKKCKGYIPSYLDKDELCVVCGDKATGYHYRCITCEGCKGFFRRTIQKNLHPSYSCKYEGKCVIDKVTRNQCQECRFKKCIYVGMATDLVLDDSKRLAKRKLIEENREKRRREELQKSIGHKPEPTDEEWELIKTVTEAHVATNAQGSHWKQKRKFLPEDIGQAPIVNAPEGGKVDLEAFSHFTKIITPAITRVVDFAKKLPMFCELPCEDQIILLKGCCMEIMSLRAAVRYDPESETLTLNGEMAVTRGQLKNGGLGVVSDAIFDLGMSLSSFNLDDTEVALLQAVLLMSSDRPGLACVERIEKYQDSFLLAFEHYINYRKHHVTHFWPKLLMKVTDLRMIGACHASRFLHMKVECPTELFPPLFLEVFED
smiles,measurement,setting,value
CC(=O)S[C@@H]1CC2=CC(=O)CC[C@]2(C)[C@H]2CC[C@@]3(C)[C@@H](CC[C@@]34CCC(=O)O4)[C@H]12,outcome,[1],inactive
CCCN(CCC)c1c([N+](=O)[O-])cc(C(F)(F)F)c(N)c1[N+](=O)[O-],AC50,[2],31.8 µM (active)
same,AC50,[3],47.8 µM (active)
C#C[C@]1(O)CC[C@H]2[C@@H]3CCC4=CC(=O)CC[C@@H]4[C@H]3CC[C@@]21CC,AC50,[1],1.44 µM (active)
c1ccc(Nc2ccccc2)cc1,outcome,[2],inactive
same,outcome,[3],inactive
N[C@@H](Cc1cc(I)c(Oc2ccc(O)c(I)c2)c(I)c1)C(=O)O,outcome,[2],inactive
same,outcome,[3],inactive
CCOC(=O)C(C)Oc1ccc(Oc2cnc3cc(Cl)ccc3n2)cc1 (stereo unspecified),outcome,[2],inactive
same,outcome,[3],inactive
CCCCC(CC)CN1C(=O)C2C3C=CC(C3)C2C1=O (stereo unspecified),outcome,[2],inactive
same,AC50,[3],50 µM (active)
COC(=O)c1ccccc1C(=O)O,outcome,[4],inactive
same,outcome,[5],inactive
same,outcome,[6],inactive
same,outcome,[7],inactive
same,outcome,[8],inactive
same,outcome,[9],inactive
same,outcome,[10],inactive
CCCCC(CC)COC(=O)c1ccccc1C(=O)O (stereo unspecified),outcome,[4],inactive
same,outcome,[5],inactive
same,outcome,[6],inactive
same,outcome,[7],inactive
same,outcome,[8],inactive
same,outcome,[9],inactive
S=C([S-])NCCNC(=S)[S-].[Mn+2],outcome,[2],inactive
same,outcome,[3],inactive
COC(=O)CSc1cc(N=c2sc(=O)n3n2CCCC3)c(F)cc1Cl,outcome,[2],inactive
same,outcome,[3],inactive
S=C(S)NCCNC(=S)S.[Mn+2].[S-]C([S-])=NCCN=C([S-])[S-].[Zn+2],outcome,[2],inactive
same,outcome,[3],inactive
CC(C)CCCCCCc1ccc(O)cc1,outcome,[1],inactive
same,outcome,[2],inactive
same,outcome,[3],inactive
CCOC(=O)C(C)Oc1ccc(Oc2nc3ccc(Cl)cc3o2)cc1 (stereo unspecified),outcome,[2],inactive
same,outcome,[3],inactive
C=CCOC(Cn1ccnc1)c1ccc(Cl)cc1Cl (stereo unspecified),outcome,[2],inactive
same,outcome,[3],inactive
CCCN(CCC)C(=O)SCC,outcome,[2],inactive
same,outcome,[3],inactive
CCCCOCCOCCOCc1cc2c(cc1CCC)OCO2,outcome,[2],inactive
same,outcome,[3],inactive
CN(C)C(=O)Nc1ccc(Cl)c(Cl)c1,outcome,[1],inactive
CCN(Cc1c(F)cccc1Cl)c1c([N+](=O)[O-])cc(C(F)(F)F)cc1[N+](=O)[O-],outcome,[1],inactive
same,outcome,[2],inactive
same,outcome,[3],inactive
CSC(=O)c1cccc2nnsc12,outcome,[1],inactive
same,outcome,[2],inactive
same,outcome,[3],inactive
Oc1ccc(C(c2ccc(O)cc2)C(Cl)(Cl)Cl)cc1,outcome,[1],inactive
same,AC50,[2],50 µM (active)
same,AC50,[3],39.9 µM (active)
CCCCCCC(C)OC(=O)COc1nc(F)c(Cl)c(N)c1Cl (stereo unspecified),AC50,[2],11.3 µM (active)
same,outcome,[3],inactive
CCOC(=O)COc1cc(-n2ncc(C(F)(F)F)c(C)c2=O)c(F)cc1Cl,outcome,[2],inactive
same,outcome,[3],inactive
CCCCCOC(=O)COc1cc(N2C(=O)C3=C(CCCC3)C2=O)c(F)cc1Cl,outcome,[2],inactive
same,outcome,[3],inactive
O=C(Nc1ccc([N+](=O)[O-])cc1Cl)c1cc(Cl)ccc1O,AC50,[2],0.111 µM (active)
same,outcome,[3],inactive
C#CCOC(=O)[C@@H](C)Oc1ccc(Oc2ncc(Cl)cc2F)cc1,outcome,[2],inactive
same,outcome,[3],inactive
Cc1nn(C)c(Oc2ccccc2)c1C=NOCc1ccc(C(=O)OC(C)(C)C)cc1,outcome,[2],inactive
same,outcome,[3],inactive
O=C(O)c1ccccc1,outcome,[2],inactive
same,outcome,[3],inactive
CC1(C)C(C=C(Cl)Cl)C1C(=O)OCc1cccc(Oc2ccccc2)c1 (stereo unspecified),AC50,[1],100 µM (active)
CCCCOC(=O)[C@@H](C)Oc1ccc(Oc2ccc(C(F)(F)F)cn2)cc1,outcome,[2],inactive
same,outcome,[3],inactive
CC(=O)[C@H]1CC[C@H]2[C@@H]3CCC4=CC(=O)CC[C@]4(C)[C@H]3CC[C@]12C,AC50,[2],84.4 µM (active)
same,AC50,[3],9.92 µM (active)
CCOC(=O)NCCOc1ccc(Oc2ccccc2)cc1,AC50,[2],40.2 µM (active)
same,AC50,[3],34 µM (active)
N#CSCSc1nc2ccccc2s1,AC50,[2],50 µM (active)
same,outcome,[3],inactive
CC(C)(c1ccc(O)cc1)c1ccc(O)cc1,outcome,[1],inactive
same,outcome,[2],inactive
same,outcome,[3],inactive
CCCCOC(=O)C(C)Oc1ccc(Oc2ccc(C(F)(F)F)cn2)cc1 (stereo unspecified),outcome,[2],inactive
same,outcome,[3],inactive
O=C(c1ccc(O)cc1O)c1ccc(O)cc1O,outcome,[1],inactive
